{
  "source": "PubChem BioAssay (NCATS)",
  "note": "Records with an inconclusive call do not appear. Active and inactive are the calls of the source. Calls come from the whole dose curve; as a rule, active = well fitted inhibition curve with a large enough effect; inconclusive = small, poorly fitted or top-dose-only effect; inactive = flat fitted curve, though single readings scatter. Potency is the fitted concentration of half-maximal effect.",
  "data": [
    {"test_system": "CP325", "assay": "qHTS profiling for inhibitors of Plasmodium falciparum proliferation (AID 504749); note: nearly all actives have a fitted effect of over 60% in size;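 for activity, negative = inhibition: 0% = DMSO vehicle and full inhibition = artemisinin control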", "conditions": "P. falciparum in erythrocytes, SYBR Green DNA, 72 h; series mostly up to 28.7 µM; activity, negative = inhibition: at the top concentration", "method_in_brief": "(§1)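 P. falciparum-infected erythrocytes (0.3% parasitemia, 2.5% hematocrit) incubated with compound 72 h at 37 C, 5% CO2. Parasite DNA detected by SYBR Green after lysis, overnight at room temperature; normalised to 0.29 uM artemisinin and DMSO.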", "values": [
      {"smiles": "O=C(O)CCNC(=O)c1ccccc1", "activity, negative = inhibition": "6.09% (inactive)"},
      {"smiles": "CC(=O)Nc1ccc(OC(=O)c2ccccc2OC(C)=O)cc1", "activity, negative = inhibition": "-0.562% (inactive)"},
      {"smiles": "OCCOCCN1CCN(C2=Nc3ccccc3Sc3ccccc32)CC1", "activity, negative = inhibition": "-7.76% (inactive)"},
      {"smiles": "CN1CCN(CCC(=O)N2c3ccccc3Sc3ccc(C(F)(F)F)cc32)CC1", "activity, negative = inhibition": "-14.8% (inactive)"},
      {"smiles": "CCOCCn1c(N2CCCN(C)CC2)nc2ccccc21", "activity, negative = inhibition": "-16.4% (inactive)"},
      {"smiles": "Cc1cccc(C)c1NC(=O)CN1CCCC1", "activity, negative = inhibition": "0.791% (inactive)"},
      {"smiles": "O=C(CCN1CCN2CCCC2C1)N1c2ccccc2Sc2ccc(Cl)cc21", "note": "(configuration not stated)", "activity, negative = inhibition": "-12.3% (inactive)"},
      {"smiles": "CCCN(CCc1cccs1)[C@H]1CCc2c(O)cccc2C1", "Potency": "12 µM (active)"},
      {"smiles": "Cc1ccc(S(=O)(=O)NC(=O)NC2CCCC2)cc1", "activity, negative = inhibition": "-2.48% (inactive)"},
      {"smiles": "Cc1ccc(O)c([C@H](CCN(C(C)C)C(C)C)c2ccccc2)c1", "Potency": "10.7 µM (active)"},
      {"smiles": "CN(C)C(=O)Nc1ccc(Cl)c(Cl)c1", "activity, negative = inhibition": "-25.1% (inactive)"},
      {"smiles": "CC(C)(Cc1c[nH]c2ccccc12)NCC(O)COc1ccccc1C#N", "note": "(configuration not stated)", "activity, negative = inhibition": "-25.6% (inactive)"},
      {"smiles": "CN1CCN(c2cc3c(cc2F)c(=O)c(C(=O)O)cn3-c2ccc(F)cc2)CC1", "activity, negative = inhibition": "-24.1% (inactive)"},
      {"smiles": "CCCCCCCCOc1ccc(C(=O)c2ccccc2)c(O)c1", "activity, negative = inhibition": "-0.549% (inactive)"},
      {"smiles": "NS(=O)(=O)c1cc(C(=O)O)cc(N2CCCC2)c1Oc1ccccc1", "activity, negative = inhibition": "-1.14% [at 12.8 µM] (inactive)"},
      {"smiles": "CN1CCN(C2=Nc3cc(F)ccc3Cc3ccccc32)CC1", "activity, negative = inhibition": "-20% (inactive)"},
      {"smiles": "COc1ccc(CN(CCN(C)C)c2ncccn2)cc1", "activity, negative = inhibition": "-0.981% (inactive)"},
      {"smiles": "CN1CCC[C@@H]1CCO[C@](C)(c1ccccc1)c1ccc(Cl)cc1", "activity, negative = inhibition": "-19.5% (inactive)"},
      {"smiles": "CC1CCc2c(N3CCC(O)CC3)c(F)cc3c(=O)c(C(=O)O)cn1c23", "note": "(configuration not stated)", "activity, negative = inhibition": "-23.9% (inactive)"},
      {"smiles": "COc1cc(C(=S)N2CCOCC2)ccc1O", "activity, negative = inhibition": "-0.0265% (inactive)"},
      {"smiles": "O=C(Nc1ncc([N+](=O)[O-])s1)c1cccs1", "activity, negative = inhibition": "-0.207% (inactive)"}
    ]},
    {"test_system": "CP329", "assay": "qHTS profiling for inhibitors of Plasmodium falciparum proliferation (AID 504749); note: nearly all actives have a fitted effect of over 60% in size;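 for activity, negative = inhibition: 0% = DMSO vehicle and full inhibition = artemisinin control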", "conditions": "P. falciparum in erythrocytes, SYBR Green DNA, 72 h; series mostly up to 28.7 µM; activity, negative = inhibition: at the top concentration", "method_in_brief": "as §1", "values": [
      {"smiles": "O=C(O)CCNC(=O)c1ccccc1", "activity, negative = inhibition": "4.58% (inactive)"},
      {"smiles": "CC(=O)Nc1ccc(OC(=O)c2ccccc2OC(C)=O)cc1", "activity, negative = inhibition": "1.18% (inactive)"},
      {"smiles": "OCCOCCN1CCN(C2=Nc3ccccc3Sc3ccccc32)CC1", "activity, negative = inhibition": "-4.47% (inactive)"},
      {"smiles": "CN1CCN(CCC(=O)N2c3ccccc3Sc3ccc(C(F)(F)F)cc32)CC1", "activity, negative = inhibition": "-4.28% (inactive)"},
      {"smiles": "CCOCCn1c(N2CCCN(C)CC2)nc2ccccc21", "activity, negative = inhibition": "-26.4% (inactive)"},
      {"smiles": "CC(C)[N+](C)(C)CC(O)COc1cccc2ccccc12", "note": "(configuration not stated)", "activity, negative = inhibition": "-27.9% (inactive)"},
      {"smiles": "CN1CCN(c2c(F)cc3c(=O)c(C(=O)O)cn4c3c2SCC4)CC1", "activity, negative = inhibition": "-17.7% (inactive)"},
      {"smiles": "CCN(CC)CCOC(=O)C1(c2ccccc2)CCCC1", "activity, negative = inhibition": "-29.2% (inactive)"},
      {"smiles": "Cc1cccc(C)c1NC(=O)CN1CCCC1", "activity, negative = inhibition": "-8.35% (inactive)"},
      {"smiles": "O=C(CCN1CCN2CCCC2C1)N1c2ccccc2Sc2ccc(Cl)cc21", "note": "(configuration not stated)", "activity, negative = inhibition": "-7.44% (inactive)"},
      {"smiles": "Cc1ccc(S(=O)(=O)NC(=O)NC2CCCC2)cc1", "activity, negative = inhibition": "2.3% (inactive)"},
      {"smiles": "Cc1ccc(O)c([C@H](CCN(C(C)C)C(C)C)c2ccccc2)c1", "Potency": "13.5 µM (active)"},
      {"smiles": "CN1CCN(c2cc3c(cc2F)c(=O)c(C(=O)O)cn3-c2ccc(F)cc2)CC1", "activity, negative = inhibition": "-11.8% (inactive)"},
      {"smiles": "O=C(Nc1cccc(C2=NCCN2)c1)Nc1cccc(C2=NCCN2)c1", "Potency": "13.5 µM (active)"},
      {"smiles": "CCCCCCCCOc1ccc(C(=O)c2ccccc2)c(O)c1", "activity, negative = inhibition": "9.89% (inactive)"},
      {"smiles": "Cc1cc(-c2ccccc2)nnc1NCCN1CCOCC1", "activity, negative = inhibition": "-3.26% (inactive)"},
      {"smiles": "C[N+]1(C)CCC(=C(c2ccccc2)c2ccccc2)CC1", "activity, negative = inhibition": "-15.8% [at 12.8 µM] (inactive)"},
      {"smiles": "NS(=O)(=O)c1cc(C(=O)O)cc(N2CCCC2)c1Oc1ccccc1", "activity, negative = inhibition": "0.884% [at 12.8 µM] (inactive)"},
      {"smiles": "CN(C)CCOC(c1ccc(Cl)cc1)c1ccccn1", "note": "(configuration not stated)", "activity, negative = inhibition": "-24.3% (inactive)"},
      {"smiles": "CN1CCN(C2=Nc3cc(F)ccc3Cc3ccccc32)CC1", "activity, negative = inhibition": "-10.5% (inactive)"},
      {"smiles": "Cc1ccc2c(Br)cc(Br)c(O)c2n1", "Potency": "15.1 µM (active)"},
      {"smiles": "COc1ccc(CN(CCN(C)C)c2ncccn2)cc1", "activity, negative = inhibition": "-0.445% (inactive)"},
      {"smiles": "CC1CCc2c(N3CCC(O)CC3)c(F)cc3c(=O)c(C(=O)O)cn1c23", "note": "(configuration not stated)", "activity, negative = inhibition": "-19.3% (inactive)"},
      {"smiles": "Oc1c(Cl)cc(Cl)c(Cl)c1Cc1c(O)c(Cl)cc(Cl)c1Cl", "Potency": "13.5 µM (active)"},
      {"smiles": "COc1cc(C(=S)N2CCOCC2)ccc1O", "activity, negative = inhibition": "4.49% (inactive)"},
      {"smiles": "O=C(Nc1ncc([N+](=O)[O-])s1)c1cccs1", "activity, negative = inhibition": "0.173% (inactive)"}
    ]}
  ]
}
